Rows were chosen to be rich in hits. Some 9.8% of all compounds tested hit in one or more screens of this group.
HttQ103 aggreg: mutant huntingtin aggregation inhibition. PC12 HttQ103-GFP aggregates, Acumen cytometry, 40 h. Potency, µM (doses to about 46.1 µM), for the others: at the highest dose activity change, negative = inhibition, actives largely listed as inhibitors. 220,000 compounds, 1.1% hits; further: potency means the concentration at half of the fitted maximal effect; on the % scale 0 is the no-effect control and ±100 the full control effect; nearly all actives have a fitted effect of over 60% in size
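Compounds (qHTS titration) were added to PC12 cells expressing an ecdysone-driven HTT exon 1 Q103–GFP fusion after induction with 100 nM tebufenozide. Aggregate formation was measured as GFP objects in cell lysates.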
HTT cytoprotect: Huntington cell model cytoprotection by ATP luminescence. Potency, µM (highest dose often 56.4 µM), inactives show cytoprotection (ATP increase), actives largely listed as activators. PC12 HTT-Q103 induced, cytoprotection, ATP luminescence, 40 h. 230,000 compounds, 0.14% hits. AID 1471; further: potency means the concentration at half of the fitted maximal effect; % of control where 0% means no effect; nearly all actives have a fitted effect of over 45% in size
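PC12 cells stably carrying ecdysone-inducible Htt exon 1 (Q103)–GFP were induced with 100 nM tebufenozide (final) alongside library compounds in a dose series. Cytoprotection was scored as retained ATP by ATPlite luminescence.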
KDM4E inh: blocks human JMJD2E demethylase activity; JMJD2E catalytic domain, FDH-coupled NADH fluorescence (FDH is formaldehyde dehydrogenase); 230,000 compounds, 1.6% hits; Potency, µM (top dose mostly 57.1 µM), for inactives: at the top dose activity change, negative = inhibition, hits mostly inhibitors; B2RXH2; active means well fitted inhibition curve with a large enough effect, not every such curve was filed as active; inconclusive means small, poorly fitted or top-dose-only effect, or another doubt; inactive means no such curve, though single readings can be large or run the other way;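 further: potency means the concentration at half of the fitted maximal effect; 0% = wells with enzyme and -100% = buffer wells without enzyme; nearly all actives have a fitted effect of over 50% in size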
ALDH1A1 inh: inhibitors of human aldehyde dehydrogenase 1A1; Potency, µM (top dose mostly 75.3 µM), inactives show at the top dose activity, negative = inhibition, actives largely listed as inhibitors; Purified ALDH1A1, NADH fluorescence, propionaldehyde substrate; 220,000 compounds, 7.3% hits; P00352; AID 1030; active means well fitted inhibition curve with a large enough effect, not every such curve was filed as active; inconclusive means small, poorly fitted or top-dose-only effect, or another doubt; inactive means no such curve, though single readings can be large or run the other way;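 further: potency means the concentration at half of the fitted maximal effect; plate controls were no enzyme wells and a reference inhibitor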
Target sequence (P00352 whole entry, looked up): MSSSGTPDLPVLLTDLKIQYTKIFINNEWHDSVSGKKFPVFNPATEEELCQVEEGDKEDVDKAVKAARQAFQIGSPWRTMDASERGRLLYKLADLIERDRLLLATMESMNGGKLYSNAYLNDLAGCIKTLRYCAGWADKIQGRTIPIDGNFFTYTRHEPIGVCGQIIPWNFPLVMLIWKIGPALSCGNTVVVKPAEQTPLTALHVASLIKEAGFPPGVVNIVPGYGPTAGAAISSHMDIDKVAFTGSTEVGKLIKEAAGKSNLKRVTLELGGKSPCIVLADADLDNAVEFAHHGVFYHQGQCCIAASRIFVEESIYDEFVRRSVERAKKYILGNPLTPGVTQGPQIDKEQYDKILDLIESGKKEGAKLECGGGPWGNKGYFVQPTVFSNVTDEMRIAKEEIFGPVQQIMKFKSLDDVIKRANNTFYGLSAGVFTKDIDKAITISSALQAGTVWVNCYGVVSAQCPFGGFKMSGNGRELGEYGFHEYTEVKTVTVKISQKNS
CBFb-RUNX1 inh: blocks binding between human CBF-beta and RUNX1 | Q01196+Q13951 | AlphaScreen CBFb-His/RUNX1-biotin binding, biochemical | Potency, µM (top dose mostly 59.8 µM), inactives show top-dose activity, negative = inhibition, most hits filed as inhibitors | 230,000 tested, under 10 active | AID 1477; further: % of control where 0% means no effect
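CBFb-His/RUNX1-biotin, 30 nM each, preincubated 20 min RT; compound 15 min RT; Ni + streptavidin beads 50 ng each, 90 min RT; AlphaScreen read.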
HPGD inh: blocks human HPGD enzyme activity; P15428; purified HPGD, NADH fluorescence kinetic, PGE2 substrate; Potency, µM, inactives show top-dose activity change, negative = inhibition, usual class: inhibitors; 150,000 compounds, 4.3% hits; AID 894; active means well fitted inhibition curve with a large enough effect, not every such curve was filed as active; inconclusive means small, poorly fitted or top-dose-only effect, or another doubt; inactive means no such curve, though single readings can be large or run the other way; further: potency means the concentration at half of the fitted maximal effect; on the % scale 0 is the no-effect control and ±100 the full control effect
Target sequence (P15428 whole entry, looked up): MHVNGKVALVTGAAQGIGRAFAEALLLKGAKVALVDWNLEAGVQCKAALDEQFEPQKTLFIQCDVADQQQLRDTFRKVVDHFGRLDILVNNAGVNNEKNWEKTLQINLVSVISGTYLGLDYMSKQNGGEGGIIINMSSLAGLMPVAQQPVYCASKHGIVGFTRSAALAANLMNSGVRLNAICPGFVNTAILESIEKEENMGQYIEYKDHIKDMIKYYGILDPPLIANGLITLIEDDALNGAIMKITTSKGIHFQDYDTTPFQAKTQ
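NADH formation kinetics: reaction with 30 uM PGE2 and 1 mM NAD+ (final), 20 nM enzyme, Tris-HCl pH 8 with Tween 20, after 15 min compound preincubation at room temperature. Fluorescence change, last versus first of five reads.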
Active calls of the source: *; ? = inconclusive; . = no result given; [ ] = another dose, or the depositor's remark. Unless noted, the call rests on the fitted dose curve; in most records, active means well fitted curve in the direction sought with a large enough effect; inconclusive means small, poorly fitted or top-dose-only effect, or another doubt; inactive means no such curve, though single readings can be large; an effect the other way counts as inactive or inconclusive.

SMILES	HttQ103 aggreg	HTT cytoprotect	KDM4E inh	ALDH1A1 inh	CBFb-RUNX1 inh	HPGD inh
CCCCOc1ccc(CSc2nnc(C)n2N)cc1[N+](=O)[O-]	-2.0%[9.22 µM]	23.6%[10 µM]	-1.4%	1.3%	0.1%	.
COc1cccc(N2C(=O)CC(N3CCN(CCN=CC4=C(O)CC(C)(C)CC4=O)CC3)C2=O)c1 (configuration not stated)	-7.2%[9.22 µM]	3.8%[10 µM]	9.8%	?	2.7%	.
Cc1cccc(OCc2n[nH]c(=S)o2)c1	-19.3%	-0.7%[10 µM]	-4.9%	?	-0.3%	-4.5%
CCOC(=O)c1c(NC(=S)Nc2ccc(OCC)cc2)sc2c1CCN(C)C2	-6.6%[9.22 µM]	5.3%[10 µM]	?	23.8µM*	-6.5%	.
O=C(O)CC(NC(=O)Cc1ccc(Cl)cc1)c1ccco1 (configuration not stated)	17.8%	-26.1%	-0.2%	8.9%	12.0%	.
CC(=O)NC(Cc1ccc(C(C)C)cc1)C(=O)NC1CCN(C(=O)c2cccc(C)c2)CC1 (configuration not stated)	8.6%[9.22 µM]	26.4%[10 µM]	-1.3%	25.1µM*	5.9%	.
Cn1c(=O)[nH]c(=O)c2c1nc(SCCN1CCCCC1)n2Cc1ccccc1	1.2%	-6.1%[10 µM]	5.0%	?	2.6%	25.1µM*
CCCn1ncc(OC)c(Cl)c1=O	8.8%	-1.0%	2.4%	5.3%	5.3%	-7.2%
NS(=O)(=O)c1ccc(N=C2C(=O)Nc3ccccc32)cc1	-9.0%[9.22 µM]	-6.0%[10 µM]	-3.5%	-13.8%[13.5 µM]	-3.6%	-5.7%
CC(C)=NOc1cc(NC(=O)CCl)cc([N+](=O)[O-])c1	3.16µM*	.	-4.9%	0.178µM*	-1.9%	-9.6%
C=CCN(CC=C)S(=O)(=O)c1ccc(NC(=S)NC(=O)c2ccc(-c3ccccc3)cc2)cc1	-9.7%	-25.1%	3.8%	3.16µM*	1.0%	?
O=c1[nH]c2ccccc2nc1-c1cccs1	9.4%	-13.1%	-5.3%	-8.4%	13.6%	.
O=S1(=O)OC(c2ccc(O)cc2)(c2ccc(O)cc2)c2ccccc21	5.9%	5.3%[10 µM]	.	13.5%[13.5 µM]	.	-0.3%
N#Cc1c(-n2cccc2C=O)sc2c1CCCC2	-20.9%	-43.7%	-2.2%	31.6µM*	-0.6%	.
Cn1cc(/C=C2/SC(=O)N(c3ccccc3)C2=O)c2ccccc21	7.9%	-4.7%	-3.3%	12.8%	-0.9%	-9.3%
CC(=O)c1cccc(NC(=O)COC(=O)c2cccc(N3C(=O)c4ccccc4C3=O)c2)c1	10.2%	1.4%[10 µM]	-19.8%	14.1µM*	-24.3%	-11.7%
NC(N)=NS(=O)(=O)c1ccc(NC(=S)NC(=O)c2ccc(Br)cc2)cc1	0.5%	-61.1%	1.3%	10µM*	-3.6%	.
N#Cc1nc(Cc2ccccc2)oc1NCCN1CCOCC1	26.5%	-23.2%[0.074 µM]	-0.6%	10.3%	2.9%	0.1%
CN(C)c1ncc2nc(-c3cccc(C#N)c3)c(=O)n(C)c2n1	.	3.5%	.	3.5%	.	.
CCCc1c(O)nc(SCC(=O)NCc2ccco2)[nH]c1=O	-3.2%	6.1%	-7.1%	7.1%	2.6%	.
CCOc1cc(/C=C2/NC(=O)N(CC(=O)OC)C2=O)ccc1OC	-20.9%	-22.5%	-10.2%	?	0.2%	.
CCOC(=O)c1c(C)oc2c1c(CN1CCN(C(=O)OCC)CC1)c(O)c1ccccc12	23.8%	.	25.1µM*	1.58µM*	-2.0%	-15.5%
CCOC(=O)c1ccc2c(c1)[nH]c(=S)n2CC	-15.5%[9.22 µM]	-4.8%[10 µM]	-4.5%	25.1µM*	3.0%	.
O=C(COC(=O)c1cnc(Cl)c(Cl)c1)NCCC1=CCCCC1	1.7%	-63.8%	-6.9%	12.6µM*	3.3%	.
CC(C)CO/N=C1/C[C@@H](O)[C@@H](O)[C@@H]2[C@@H]3C(=O)N([C@@H](C)c4ccccc4)C(=O)[C@H]3CC[C@@H]12	.	-9.8%[10 µM]	.	7.8%[13.5 µM]	6.3%[13.1 µM]	.
SMILES	HttQ103 aggreg	HTT cytoprotect	KDM4E inh	ALDH1A1 inh	CBFb-RUNX1 inh	HPGD inh
COc1cccc(C2CC(=O)N3CN(c4cccc(Cl)c4C)CSC3=C2C#N)c1OC (configuration not stated)	21.6%	-3.6%	?	3.16µM*	-7.5%	7.94µM*
Cc1ccc(/C(O)=C2\C(=O)C(=O)N(Cc3cccnc3)C2c2ccccc2[N+](=O)[O-])cc1 (configuration not stated)	-2.5%	7.8%[10 µM]	-1.1%	7.08µM*	-4.0%	-6.7%
CCCCCC(=O)CC[C@@H]1[C@@H](C/C=C\CCCC(=O)O)[C@@H](O)C[C@H]1O	.	-20.0%	2.5%	-1.6%	-9.1%	-5.6%
CN(C)CCCCN1CCc2c(n(C)c3ccccc23)C1=O	.	12.3%[10 µM]	.	11.8%[13.5 µM]	.	-8.4%
COc1ccc(C(F)(F)F)cc1N/C=C/c1nnnn1-c1ccc(C)cc1	-15.1%[9.22 µM]	4.2%[10 µM]	?	.	8.9%	.
O=C1CSC(=S)N1/N=C/c1cccnc1	0.891µM*	.	-1.5%	.	-6.3%	.
CCOC(=O)C1=C(c2cccc(Oc3ccccc3)c2)NC(=S)NC1C (configuration not stated)	11.2µM*	-8.9%	-5.3%	0.316µM*	3.7%	-25.6%
CCOC(=O)c1cc(NC(=O)c2ccoc2C)cc(C(=O)OCC)c1	-1.7%	7.0%[10 µM]	-2.4%	6.31µM*	8.6%	-22.5%
CCOC(=O)/C=C1\CC(=O)Nc2nonc2N1	-9.5%	4.1%[1.9 µM]	-7.7%	2.2%	4.3%	31.6µM*
CC(C)NC(=O)COC(=O)c1cc(F)c(F)cc1Cl	-20.5%	-2.7%	-2.1%	1.1%	0.8%	?
O=C(COC(=O)c1ccc(Br)cc1)NCCN1C(=O)CSC1=O	-0.9%	-5.8%	7.6%	?	6.9%	.
Cc1sc(NC(=S)NC(=O)c2ccco2)c(C(N)=O)c1C	2.7%	-85.8%	-6.7%	3.16µM*	2.6%	.
Cc1cc(-c2nnc(CSc3nnc(NC(=O)c4ccc(C(C)(C)C)cc4)s3)o2)ccc1[N+](=O)[O-]	-0.9%[9.22 µM]	-39.3%[10 µM]	-3.0%	.	3.2%	.
O=C(O)CSC1CC(=O)N(c2ccc(Cl)c(Cl)c2)C1=O (configuration not stated)	-3.2%	8.1%[10 µM]	12.9%	3.16µM*	1.8%	-13.9%
O=C(CN(C(=O)CNS(=O)(=O)c1ccccc1)c1ccc2c(c1)OCCO2)NCc1ccco1	3.1%	-5.2%[10 µM]	5.5%	1.8%	-4.3%	-4.8%
Cc1ccc2[nH]c(=O)c(C(c3nnnn3C3CCCC3)N(Cc3cccnc3)Cc3ccco3)cc2c1 (configuration not stated)	-7.6%	-41.0%	-0.8%	4.47µM*	2.8%	-4.2%
Cc1sc2ncn(CC(=O)Nc3c(F)cccc3F)c(=O)c2c1S(=O)(=O)N1CCC(C)CC1	25.3%	-31.7%	7.1%	0.2%	-6.0%	.
